From publication PMC7862700, “An all-to-all approach to the identification of sequence-specific readers for epigenetic DNA modifications on cytosine”

Columns and labels:
Assay in all cases: DAPPL (digital affinity profiling via proximity ligation, sequencing); 10 mM Tris-HCl pH 7.5, 50 mM NaCl, 1 mM DTT, 4% glycerol, room temperature, 30 min; GST-TFs on glutathione beads, 16-mer random dsDNA library, 0.1% formaldehyde crosslink after washing; high values mean tight binding
FLI1 = molecular target: T1, FLI1 (Homo sapiens, UniProt Q01543 1-452); settings: protein: recombinant; tags: N-terminal GST; dsDNA, one strand shown
T1 sequence: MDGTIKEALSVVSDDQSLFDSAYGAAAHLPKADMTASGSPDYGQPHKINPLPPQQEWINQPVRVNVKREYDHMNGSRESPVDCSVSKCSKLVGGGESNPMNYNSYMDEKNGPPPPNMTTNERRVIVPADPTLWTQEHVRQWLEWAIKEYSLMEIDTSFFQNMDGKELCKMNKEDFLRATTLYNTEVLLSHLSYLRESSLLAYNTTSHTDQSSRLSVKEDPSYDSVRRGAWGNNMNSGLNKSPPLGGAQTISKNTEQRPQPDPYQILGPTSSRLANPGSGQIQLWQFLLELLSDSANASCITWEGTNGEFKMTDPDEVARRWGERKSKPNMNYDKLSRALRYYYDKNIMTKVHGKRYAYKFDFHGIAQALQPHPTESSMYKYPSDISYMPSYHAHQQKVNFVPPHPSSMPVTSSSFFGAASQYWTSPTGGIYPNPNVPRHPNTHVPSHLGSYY
Method in brief: (§1)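 A tag-only sample was pooled with DNA-barcoded human transcription factors that had been expressed in yeast as GST fusions and captured on glutathione beads. The pools were incubated for 30 min at room temperature with 200 nmole of a random double-stranded 16-mer DNA library in Tris/NaCl/DTT/glycerol buffer, then washed, crosslinked with 0.1% formaldehyde, proximity-ligated (BsaI/T4 ligase, 1 h, 37 °C), PCR-amplified and sequenced on an Illumina NextSeq500. Binding signal is each hexamer's read frequency for a factor divided by its frequency for the tag-only sample.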

ELK1 = molecular target: T2, ELK1 (Homo sapiens, UniProt P19419 1-428); settings: protein: recombinant; tags: N-terminal GST; dsDNA, one strand shown
T2 sequence: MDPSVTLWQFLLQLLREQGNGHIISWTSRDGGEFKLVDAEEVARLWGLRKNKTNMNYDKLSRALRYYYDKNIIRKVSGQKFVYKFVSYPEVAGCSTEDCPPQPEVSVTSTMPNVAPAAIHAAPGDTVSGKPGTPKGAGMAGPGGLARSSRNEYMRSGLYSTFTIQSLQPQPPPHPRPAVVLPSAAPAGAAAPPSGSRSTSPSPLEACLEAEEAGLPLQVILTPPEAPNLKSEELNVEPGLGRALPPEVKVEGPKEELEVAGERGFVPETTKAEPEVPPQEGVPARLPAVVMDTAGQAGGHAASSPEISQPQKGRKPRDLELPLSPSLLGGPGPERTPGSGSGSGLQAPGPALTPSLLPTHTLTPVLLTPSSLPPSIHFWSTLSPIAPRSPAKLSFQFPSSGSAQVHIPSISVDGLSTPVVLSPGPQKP
Method in brief: as §1

GABPA = molecular target: T3, GABPA (Homo sapiens, UniProt Q06546 1-454); settings: protein: recombinant; tags: N-terminal GST; dsDNA, one strand shown
T3 sequence: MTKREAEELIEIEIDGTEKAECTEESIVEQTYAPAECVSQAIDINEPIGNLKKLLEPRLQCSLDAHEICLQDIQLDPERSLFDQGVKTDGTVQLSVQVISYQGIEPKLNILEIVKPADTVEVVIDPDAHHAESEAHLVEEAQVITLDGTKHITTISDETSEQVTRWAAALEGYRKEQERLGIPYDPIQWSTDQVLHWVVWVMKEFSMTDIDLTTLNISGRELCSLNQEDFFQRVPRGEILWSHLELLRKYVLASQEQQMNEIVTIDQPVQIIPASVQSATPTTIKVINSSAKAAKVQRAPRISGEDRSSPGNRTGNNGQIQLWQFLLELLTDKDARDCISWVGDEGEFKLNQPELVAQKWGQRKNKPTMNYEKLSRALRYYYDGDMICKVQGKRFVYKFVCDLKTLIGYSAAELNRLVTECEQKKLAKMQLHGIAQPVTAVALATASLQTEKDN
Method in brief: as §1

ERG = molecular target: T4, ERG (Homo sapiens, UniProt P11308 1-479); settings: protein: recombinant; tags: N-terminal GST; dsDNA, one strand shown
T4 sequence: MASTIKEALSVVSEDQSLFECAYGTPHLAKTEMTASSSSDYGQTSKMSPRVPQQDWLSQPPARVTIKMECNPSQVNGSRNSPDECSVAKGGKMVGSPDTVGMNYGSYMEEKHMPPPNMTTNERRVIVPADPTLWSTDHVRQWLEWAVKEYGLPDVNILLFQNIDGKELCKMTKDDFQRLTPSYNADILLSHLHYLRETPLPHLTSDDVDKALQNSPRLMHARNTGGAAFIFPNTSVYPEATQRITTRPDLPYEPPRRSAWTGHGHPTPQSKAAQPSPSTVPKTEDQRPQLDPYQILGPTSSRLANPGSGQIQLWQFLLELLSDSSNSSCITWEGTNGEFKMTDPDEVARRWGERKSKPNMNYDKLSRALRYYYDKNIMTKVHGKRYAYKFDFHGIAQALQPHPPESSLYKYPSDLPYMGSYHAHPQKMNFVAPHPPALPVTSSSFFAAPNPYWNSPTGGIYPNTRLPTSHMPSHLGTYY
Method in brief: as §1

ELF1 = ELF1 (Homo sapiens, UniProt P32519 1-619); settings: protein: recombinant; tags: N-terminal GST; dsDNA, one strand shown
Sequence of ELF1 (P32519 whole entry): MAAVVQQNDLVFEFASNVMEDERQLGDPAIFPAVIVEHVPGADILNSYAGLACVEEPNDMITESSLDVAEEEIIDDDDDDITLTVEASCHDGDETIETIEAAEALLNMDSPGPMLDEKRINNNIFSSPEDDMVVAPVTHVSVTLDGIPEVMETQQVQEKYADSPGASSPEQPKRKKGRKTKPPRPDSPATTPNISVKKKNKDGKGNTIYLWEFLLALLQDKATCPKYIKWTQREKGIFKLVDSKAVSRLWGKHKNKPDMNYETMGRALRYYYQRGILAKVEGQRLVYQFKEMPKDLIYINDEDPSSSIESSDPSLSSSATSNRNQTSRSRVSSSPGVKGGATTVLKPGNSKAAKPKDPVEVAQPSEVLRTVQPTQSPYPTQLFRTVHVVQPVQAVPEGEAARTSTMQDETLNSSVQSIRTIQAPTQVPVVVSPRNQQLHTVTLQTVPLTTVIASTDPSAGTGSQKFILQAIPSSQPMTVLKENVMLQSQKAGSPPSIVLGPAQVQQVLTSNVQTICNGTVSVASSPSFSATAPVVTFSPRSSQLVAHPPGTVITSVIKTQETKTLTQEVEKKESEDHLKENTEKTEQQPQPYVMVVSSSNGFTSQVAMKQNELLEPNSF
Method in brief: as §1

EHF = molecular target: T5, EHF (Homo sapiens, UniProt Q9NZC4 1-300); settings: protein: recombinant; tags: N-terminal GST; dsDNA, one strand shown
T5 sequence: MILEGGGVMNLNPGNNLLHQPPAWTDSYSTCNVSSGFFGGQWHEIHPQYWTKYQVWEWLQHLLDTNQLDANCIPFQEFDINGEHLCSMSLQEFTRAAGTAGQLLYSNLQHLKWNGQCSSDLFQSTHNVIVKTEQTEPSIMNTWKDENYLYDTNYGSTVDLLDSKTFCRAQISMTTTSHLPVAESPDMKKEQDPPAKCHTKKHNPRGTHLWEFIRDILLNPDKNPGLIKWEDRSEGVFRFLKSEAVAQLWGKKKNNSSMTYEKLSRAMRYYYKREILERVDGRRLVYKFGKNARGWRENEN
Method in brief: as §1

SPI1 = SPI1 (Homo sapiens, UniProt P17947 1-270); settings: protein: recombinant; tags: N-terminal GST; dsDNA, one strand shown
Method in brief: as §1

SPIB = SPIB (Homo sapiens, UniProt Q01892 1-262); settings: protein: recombinant; tags: N-terminal GST; dsDNA, one strand shown
Sequence of SPIB (Q01892 whole entry): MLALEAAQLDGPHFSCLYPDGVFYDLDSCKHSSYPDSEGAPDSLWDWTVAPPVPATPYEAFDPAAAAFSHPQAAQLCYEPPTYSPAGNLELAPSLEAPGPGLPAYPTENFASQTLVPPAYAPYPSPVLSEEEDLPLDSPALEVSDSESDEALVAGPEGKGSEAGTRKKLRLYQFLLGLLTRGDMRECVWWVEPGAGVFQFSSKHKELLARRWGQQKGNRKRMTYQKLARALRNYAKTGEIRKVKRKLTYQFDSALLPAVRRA
Method in brief: as §1

ELK3 = molecular target: T6, ELK3 (Homo sapiens, UniProt P41970 1-407); settings: protein: recombinant; tags: N-terminal GST; dsDNA, one strand shown
T6 sequence: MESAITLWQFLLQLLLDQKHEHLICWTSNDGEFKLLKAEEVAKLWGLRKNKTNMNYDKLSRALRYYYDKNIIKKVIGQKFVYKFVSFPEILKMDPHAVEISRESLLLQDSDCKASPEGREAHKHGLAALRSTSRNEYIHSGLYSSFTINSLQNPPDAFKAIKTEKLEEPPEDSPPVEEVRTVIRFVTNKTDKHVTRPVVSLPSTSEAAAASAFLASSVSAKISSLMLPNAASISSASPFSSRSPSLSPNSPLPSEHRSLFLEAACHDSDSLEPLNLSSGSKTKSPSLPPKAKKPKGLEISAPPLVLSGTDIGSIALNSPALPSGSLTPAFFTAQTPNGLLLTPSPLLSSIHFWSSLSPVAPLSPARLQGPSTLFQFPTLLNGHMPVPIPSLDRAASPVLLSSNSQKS
Method in brief: as §1

FEV = molecular target: T7, FEV (Homo sapiens, UniProt Q99581 1-238); settings: protein: recombinant; tags: N-terminal GST; dsDNA, one strand shown
T7 sequence: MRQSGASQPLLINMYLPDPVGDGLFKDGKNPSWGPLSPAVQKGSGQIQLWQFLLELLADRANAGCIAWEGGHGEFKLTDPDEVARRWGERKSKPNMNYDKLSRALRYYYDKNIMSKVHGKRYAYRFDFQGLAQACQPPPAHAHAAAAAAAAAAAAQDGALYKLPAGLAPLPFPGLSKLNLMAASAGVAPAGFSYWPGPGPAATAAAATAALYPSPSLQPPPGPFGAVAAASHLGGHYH
Method in brief: as §1

ETV5 = ETV5 (Homo sapiens, UniProt P41161 1-510); settings: protein: recombinant; tags: N-terminal GST; dsDNA, one strand shown
Sequence of ETV5 (P41161 whole entry): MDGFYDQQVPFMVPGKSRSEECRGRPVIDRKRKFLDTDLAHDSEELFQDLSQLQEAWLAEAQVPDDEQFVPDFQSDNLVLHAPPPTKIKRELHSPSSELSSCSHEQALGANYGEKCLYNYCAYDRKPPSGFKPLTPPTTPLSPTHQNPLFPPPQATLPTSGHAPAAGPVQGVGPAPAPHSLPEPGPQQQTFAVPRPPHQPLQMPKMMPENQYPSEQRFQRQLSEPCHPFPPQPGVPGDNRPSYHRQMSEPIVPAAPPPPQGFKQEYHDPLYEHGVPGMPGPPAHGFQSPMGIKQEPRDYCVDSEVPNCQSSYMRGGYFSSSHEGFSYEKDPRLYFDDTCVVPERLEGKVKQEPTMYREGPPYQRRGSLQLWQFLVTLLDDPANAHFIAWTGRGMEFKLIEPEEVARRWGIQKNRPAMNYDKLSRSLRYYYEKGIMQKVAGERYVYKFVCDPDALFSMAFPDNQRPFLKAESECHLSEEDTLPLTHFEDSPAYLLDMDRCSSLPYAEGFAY
Method in brief: as §1

HSF1 = HSF1 (Homo sapiens, UniProt Q00613 1-529); settings: protein: recombinant; tags: N-terminal GST; chain copies: 3; dsDNA, one strand shown
Sequence of HSF1 (Q00613 whole entry): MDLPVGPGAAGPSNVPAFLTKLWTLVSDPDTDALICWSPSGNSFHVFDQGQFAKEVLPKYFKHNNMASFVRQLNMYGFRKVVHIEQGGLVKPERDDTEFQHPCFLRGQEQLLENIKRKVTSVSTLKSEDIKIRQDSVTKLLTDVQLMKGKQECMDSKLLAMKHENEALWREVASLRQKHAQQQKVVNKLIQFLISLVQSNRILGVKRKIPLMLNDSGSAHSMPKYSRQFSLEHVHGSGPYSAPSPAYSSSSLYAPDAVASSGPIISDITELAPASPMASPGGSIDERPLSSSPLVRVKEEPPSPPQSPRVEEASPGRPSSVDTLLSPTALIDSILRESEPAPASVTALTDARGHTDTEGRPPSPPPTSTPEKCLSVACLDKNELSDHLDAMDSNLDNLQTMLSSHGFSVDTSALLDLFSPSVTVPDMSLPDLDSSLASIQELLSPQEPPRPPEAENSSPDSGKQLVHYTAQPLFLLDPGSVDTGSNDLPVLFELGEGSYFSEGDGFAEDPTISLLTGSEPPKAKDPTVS
Method in brief: as §1

SPIC = molecular target: T8, SPIC (Homo sapiens, UniProt Q8N5J4 1-248); settings: protein: recombinant; tags: N-terminal GST; dsDNA, one strand shown
T8 sequence: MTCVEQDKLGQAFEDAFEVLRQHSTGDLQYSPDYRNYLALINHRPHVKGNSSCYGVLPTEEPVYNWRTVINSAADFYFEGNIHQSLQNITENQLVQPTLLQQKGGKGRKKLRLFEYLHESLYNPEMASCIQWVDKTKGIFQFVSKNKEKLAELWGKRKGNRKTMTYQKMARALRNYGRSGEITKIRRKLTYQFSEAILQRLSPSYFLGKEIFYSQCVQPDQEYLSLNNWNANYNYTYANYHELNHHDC
Method in brief: as §1

ELF4 = ELF4 (Homo sapiens, UniProt Q99607 1-663); settings: protein: recombinant; tags: N-terminal GST; dsDNA, one strand shown
Sequence of ELF4 (Q99607 whole entry): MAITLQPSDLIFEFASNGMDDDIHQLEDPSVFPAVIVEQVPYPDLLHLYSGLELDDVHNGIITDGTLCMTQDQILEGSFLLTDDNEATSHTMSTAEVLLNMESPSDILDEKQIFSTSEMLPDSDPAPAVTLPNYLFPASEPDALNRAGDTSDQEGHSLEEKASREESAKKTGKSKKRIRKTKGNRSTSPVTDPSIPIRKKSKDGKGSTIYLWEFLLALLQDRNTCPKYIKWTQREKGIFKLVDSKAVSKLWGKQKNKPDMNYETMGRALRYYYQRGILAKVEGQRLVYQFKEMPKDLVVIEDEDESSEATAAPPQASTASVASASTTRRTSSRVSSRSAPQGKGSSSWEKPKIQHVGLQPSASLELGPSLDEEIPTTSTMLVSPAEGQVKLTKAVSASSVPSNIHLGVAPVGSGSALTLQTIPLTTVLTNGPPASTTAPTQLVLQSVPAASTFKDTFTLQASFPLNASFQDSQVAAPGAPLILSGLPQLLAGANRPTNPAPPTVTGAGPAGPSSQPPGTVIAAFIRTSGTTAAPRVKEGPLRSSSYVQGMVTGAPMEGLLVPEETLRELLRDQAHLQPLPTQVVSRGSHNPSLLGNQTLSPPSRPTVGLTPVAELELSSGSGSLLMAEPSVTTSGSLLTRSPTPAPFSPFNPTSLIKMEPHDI
Method in brief: as §1

ELK4 = molecular target: T9, ELK4 (Homo sapiens, UniProt P28324-2 1-405); settings: protein: recombinant; tags: N-terminal GST; dsDNA, one strand shown
T9 sequence: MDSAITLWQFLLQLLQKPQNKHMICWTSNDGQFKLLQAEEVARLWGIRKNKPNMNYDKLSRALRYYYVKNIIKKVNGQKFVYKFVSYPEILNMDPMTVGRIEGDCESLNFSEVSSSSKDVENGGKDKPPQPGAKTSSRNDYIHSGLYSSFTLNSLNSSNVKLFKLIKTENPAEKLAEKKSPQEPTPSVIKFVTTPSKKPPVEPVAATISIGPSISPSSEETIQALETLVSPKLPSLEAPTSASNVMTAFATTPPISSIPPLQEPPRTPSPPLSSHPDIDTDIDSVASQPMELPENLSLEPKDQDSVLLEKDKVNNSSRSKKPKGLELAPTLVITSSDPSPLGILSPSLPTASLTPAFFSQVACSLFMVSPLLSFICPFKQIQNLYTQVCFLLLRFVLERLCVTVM
Method in brief: as §1

ETV2 = molecular target: T10, ETV2 (Homo sapiens, UniProt O00321 1-342); settings: protein: recombinant; tags: N-terminal GST; dsDNA, one strand shown
T10 sequence: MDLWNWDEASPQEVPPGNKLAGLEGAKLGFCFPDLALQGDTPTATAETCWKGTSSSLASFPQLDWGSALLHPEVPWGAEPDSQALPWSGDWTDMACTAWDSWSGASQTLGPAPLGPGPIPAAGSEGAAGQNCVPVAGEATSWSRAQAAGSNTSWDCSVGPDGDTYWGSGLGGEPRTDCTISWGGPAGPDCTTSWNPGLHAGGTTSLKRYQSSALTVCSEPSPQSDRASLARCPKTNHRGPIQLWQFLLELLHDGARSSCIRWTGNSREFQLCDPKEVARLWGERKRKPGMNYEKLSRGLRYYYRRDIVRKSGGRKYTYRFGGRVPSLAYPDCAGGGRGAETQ
Method in brief: as §1

ELF3 = molecular target: T11, ELF3 (Homo sapiens, UniProt P78545 1-371); settings: protein: recombinant; tags: N-terminal GST; dsDNA, one strand shown
T11 sequence: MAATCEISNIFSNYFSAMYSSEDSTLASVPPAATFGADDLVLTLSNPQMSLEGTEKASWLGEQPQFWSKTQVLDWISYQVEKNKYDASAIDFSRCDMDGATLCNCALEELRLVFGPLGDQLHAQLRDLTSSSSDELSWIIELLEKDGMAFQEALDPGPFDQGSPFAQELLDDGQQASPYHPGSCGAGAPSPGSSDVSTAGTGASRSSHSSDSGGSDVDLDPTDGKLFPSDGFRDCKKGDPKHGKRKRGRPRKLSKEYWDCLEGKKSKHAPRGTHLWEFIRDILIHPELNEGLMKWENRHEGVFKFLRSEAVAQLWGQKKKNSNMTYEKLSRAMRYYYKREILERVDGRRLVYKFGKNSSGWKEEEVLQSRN
Method in brief: as §1

CRX = CRX (Homo sapiens, UniProt O43186 1-299); settings: protein: recombinant; tags: N-terminal GST; dsDNA, one strand shown
Sequence of CRX (O43186 whole entry): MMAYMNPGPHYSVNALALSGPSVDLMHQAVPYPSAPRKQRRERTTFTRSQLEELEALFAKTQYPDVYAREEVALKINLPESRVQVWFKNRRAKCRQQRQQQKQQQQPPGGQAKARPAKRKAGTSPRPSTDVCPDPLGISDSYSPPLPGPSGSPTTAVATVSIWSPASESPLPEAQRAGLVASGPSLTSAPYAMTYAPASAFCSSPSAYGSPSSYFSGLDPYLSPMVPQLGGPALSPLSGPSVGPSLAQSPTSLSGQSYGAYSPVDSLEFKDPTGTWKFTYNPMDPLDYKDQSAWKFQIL
Method in brief: as §1

ETV1 = ETV1 (Homo sapiens, UniProt P50549 1-477); settings: protein: recombinant; tags: N-terminal GST; dsDNA, one strand shown
Sequence of ETV1 (P50549 whole entry): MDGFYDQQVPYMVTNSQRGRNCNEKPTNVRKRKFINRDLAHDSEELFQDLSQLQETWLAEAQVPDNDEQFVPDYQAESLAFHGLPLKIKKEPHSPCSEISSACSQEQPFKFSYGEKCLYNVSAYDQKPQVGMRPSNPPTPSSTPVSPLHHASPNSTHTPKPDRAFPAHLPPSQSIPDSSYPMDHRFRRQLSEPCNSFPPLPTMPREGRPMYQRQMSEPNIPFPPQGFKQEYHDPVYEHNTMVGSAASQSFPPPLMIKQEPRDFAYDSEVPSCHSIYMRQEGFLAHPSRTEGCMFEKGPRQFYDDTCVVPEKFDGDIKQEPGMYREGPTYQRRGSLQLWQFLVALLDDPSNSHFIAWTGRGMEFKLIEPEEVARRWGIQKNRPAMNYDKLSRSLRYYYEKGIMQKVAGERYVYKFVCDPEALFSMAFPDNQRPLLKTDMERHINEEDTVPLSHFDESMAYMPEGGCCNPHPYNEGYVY
Method in brief: as §1

TGTTAT
binding signal (FLI1): 1.37 fold enrichment (6-mer frequency, TF over GST control)
binding signal (ELK1): 1.27 fold enrichment (6-mer frequency, TF over GST control)
binding signal (GABPA): 1.36 fold enrichment (6-mer frequency, TF over GST control)
binding signal (ERG): 1.41 fold enrichment (6-mer frequency, TF over GST control)
binding signal (ELF1): 1.29 fold enrichment (6-mer frequency, TF over GST control)
binding signal (EHF): 1.35 fold enrichment (6-mer frequency, TF over GST control)
binding signal (SPI1): 1.38 fold enrichment (6-mer frequency, TF over GST control)
binding signal (SPIB): 1.31 fold enrichment (6-mer frequency, TF over GST control)
binding signal (ELK3): 1.24 fold enrichment (6-mer frequency, TF over GST control)
binding signal (FEV): 1.34 fold enrichment (6-mer frequency, TF over GST control)
binding signal (ETV5): 1.34 fold enrichment (6-mer frequency, TF over GST control)
binding signal (HSF1): 1.31 fold enrichment (6-mer frequency, TF over GST control)
binding signal (SPIC): 1.45 fold enrichment (6-mer frequency, TF over GST control)
binding signal (ELF4): 1.39 fold enrichment (6-mer frequency, TF over GST control)
binding signal (ELK4): 1.35 fold enrichment (6-mer frequency, TF over GST control)
binding signal (ETV2): 1.3 fold enrichment (6-mer frequency, TF over GST control)
binding signal (ELF3): 1.35 fold enrichment (6-mer frequency, TF over GST control)
binding signal (CRX): 1.4 fold enrichment (6-mer frequency, TF over GST control)
binding signal (ETV1): 1.42 fold enrichment (6-mer frequency, TF over GST control)
